Sfp PPTase inh: qHTS Assay for Inhibitors of Bacillus subtilis Sfp phosphopantetheinyl transferase (PPTase) | Biochemical Sfp PPTase activity, qHTS | Potency, µM, hits mostly inhibitors | 3.5% of 310,000 active;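 note: the enzyme is Sfp with the accession as filed and its product quenches rhodamine fluorescence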
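Reaction rates are the 30-min fluorescence difference (ex 525, em 598 nm) in wells containing 15 nM Sfp, 5 uM rhodamine-CoA and 12.5 uM BHQ-2-YbbR at pH 7.6 with 10 mM MgCl2.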
RORg inh: qHTS for inhibitors of ROR gamma transcriptional activity; Potency, µM (series often up to 53.6 µM), most hits filed as inhibitors; Drosophila S2 Gal4-RORgamma UAS-luciferase reporter, 20 h; AID 2551, 2010; 5.4% of 310,000 active; Nuclear receptor ROR-gamma (Mus musculus), P51450; note: nearly all actives have a fitted effect of over 60% in size
Target sequence (P51450 whole entry, looked up, the tested form may be a part): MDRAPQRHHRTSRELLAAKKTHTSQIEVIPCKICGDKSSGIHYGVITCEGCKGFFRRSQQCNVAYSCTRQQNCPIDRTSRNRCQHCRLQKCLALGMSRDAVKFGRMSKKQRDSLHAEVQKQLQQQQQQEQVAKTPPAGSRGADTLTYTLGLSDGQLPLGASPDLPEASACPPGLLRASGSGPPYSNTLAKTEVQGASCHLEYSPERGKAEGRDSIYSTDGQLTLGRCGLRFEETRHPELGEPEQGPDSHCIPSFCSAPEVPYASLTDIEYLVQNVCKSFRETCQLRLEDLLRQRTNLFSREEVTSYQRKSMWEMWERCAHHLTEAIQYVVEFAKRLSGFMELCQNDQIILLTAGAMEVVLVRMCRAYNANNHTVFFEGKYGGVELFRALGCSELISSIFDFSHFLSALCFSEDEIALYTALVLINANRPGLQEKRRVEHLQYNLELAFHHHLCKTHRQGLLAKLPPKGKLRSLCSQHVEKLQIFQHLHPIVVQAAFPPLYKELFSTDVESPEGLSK
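Drosophila S2 cells stably expressing Gal4-DBD/mouse RORγ fusion under metallothionein promoter plus UAS-luciferase; compound 1 h, then 700 uM CuSO4 induction for 20 h at ambient temperature; inhibition read as reduced luminescence.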
PLK1 PBD block: qHTS for Inhibitors of PLK1-PDB (polo-like kinase 1 - polo-box domain): Primary Screen | Serine/threonine-protein kinase PLK1 (Homo sapiens), P53350 | Plk1 PBD binding of FITC phosphopeptide, fluorescence polarization | Potency, µM, most hits filed as inhibitors | 2.8% of 360,000 active | AID 720504, 2013; note: series mostly up to about 57 µM; nearly all actives have a fitted effect of over 65% in size
ALDH1A1 inh: qHTS Assay for Inhibitors of Aldehyde Dehydrogenase 1 (ALDH1A1); Aldehyde dehydrogenase 1A1 (Homo sapiens), P00352; Purified ALDH1A1, NADH fluorescence, propionaldehyde substrate; Potency, µM (titrated, usually from 75.3 µM), most hits filed as inhibitors; 7.3% of 220,000 active; AID 1030, 2008; active = well fitted inhibition curve with a large enough effect, not every such curve was filed as active; inconclusive = small, poorly fitted or top-dose-only effect, or another doubt; inactive = no such curve, though single readings can be large or run the other way
VP16 counter: VP16 counterscreen qHTS for inhibitors of ROR gamma transcriptional activity; Drosophila S2 Gal4-VP16 UAS-luciferase, luminescence, 20 h; Potency, µM (titrated, usually from 53.6 µM), most hits filed as inhibitors; 3.5% of 310,000 active; AID 2546, 2010;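 note: Gal4-VP16 expression switched on by copper sulfate through the metallothionein promoter; nearly all actives have a fitted effect of over 50% in size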
Hits are given with their value; . = inactive; ? = inconclusive; / = no result given; [ ] = another dose, or the depositor's remark. An excerpt weighted towards active compounds, which were near 12% of everything screened. Unless noted, calls come from the whole dose curve; as a rule, active = well fitted curve in the direction sought with a large enough effect; inconclusive = small, poorly fitted or top-dose-only effect, or another doubt; inactive = no such curve, though single readings can be large; an effect the other way counts as inactive or inconclusive.

SMILES | Sfp PPTase inh | RORg inh | PLK1 PBD block | ALDH1A1 inh | VP16 counter
Cc1cc(C)nc(SCc2nnc(SCC(=O)Nc3ccccc3C)n2Cc2ccco2)n1 | 50.1µM | . | . | . | .
S=c1[nH]c(-c2ccccc2)cn1/N=C/c1ccc(Br)cc1 | . | 0.398µM | . | . | 7.08µM
CC(C)(C)c1ccc(-n2nc(C#N)c(Cl)cc2=O)cc1 | . | 7.1µM | ? | 13µM | 7.1µM
Cc1noc(/C=C/c2cccnc2)c1[N+](=O)[O-] | . | 10µM | . | / | 16µM
Cc1ccccc1-n1c(SC2CCOC2=O)nnc1-c1ccncc1 (stereo not drawn) | . | . | . | . | .
CCc1ccc(C(O)c2ncc(-c3cccc4ccccc34)[nH]2)cc1 (stereo not drawn) | / | / | . | / | /
CC1(C)CC(=O)C(C=Nc2ccccc2)=C(O)C1 | . | . | . | . | .
O=C(Nc1cccnc1Cl)c1cccs1 | . | . | . | / | .
Cc1ccc(NC(=O)Cn2c(CCC(=O)O)ccc2-c2cccs2)cc1Cl | 40µM | . | . | ? | .
O=S(=O)(O)c1ccc(O)cc1 | . | .[10 µM] | / | / | .
CC(=O)c1ccc(OCc2nnn(CC(=O)O)c2-c2ccccc2)cc1 | / | / | . | / | /
COC(=O)c1ccc(N2C(=O)CC(N3CCOCC3)C2=O)cc1 (stereo not drawn) | . | . | . | 28.2µM | .
O=C(CSc1nc2cc(S(=O)(=O)N3CCOCC3)ccc2o1)NC1CCCc2ccccc21 (stereo not drawn) | 10µM | . | 6.7µM | 2.2µM | .
CNc1nc(-c2ccc3c(c2)CCN3S(=O)(=O)c2ccccc2)c(C)s1 | . | . | ? | 8.9µM | .
CCOC(=O)C1C(=O)CC(=O)CC1CC(C)SCC (stereo not drawn) | . | . | . | 13µM | .[0.365 µM]
CCN(CC)S(=O)(=O)c1ccc(N2CCOCC2)c(NC(=S)NC(=O)c2ccco2)c1 | 20µM | ? | 23.8µM | / | .
CCC(C)Sc1nc2c(c(=O)[nH]c(=O)n2C)n1Cc1ccc(Cl)cc1 (stereo not drawn) | . | .[10 µM] | . | 8.9µM | .
CCN(CC)CCCn1c(=S)[nH]c2cc(C(=O)OC)ccc2c1=O | . | . | . | ? | .
Cc1ccccc1-c1cnc(C(O)c2ccc(Cl)c(F)c2)[nH]1 (stereo not drawn) | / | / | . | / | /
CCOC(=O)N=Nc1c2ccccc2c2nc3no[nH]c3nc12 | . | 0.35µM | . | . | 4µM
Cc1ccc(S(=O)(=O)N[C@H]2COC(=O)[C@@H](C)COC(=O)C/C=C\[C@H]2C)cc1 | . | .[10 µM] | / | .[13.5 µM] | .[10 µM]
C#CCCc1cscc1/C=[N+](\[O-])c1ccc(C(=O)OCC)cc1 | / | / | 7.52µM | / | /
CC(=O)Nc1cccc(/C(C)=N/NC(=O)c2cccc(S(=O)(=O)N3CCCC3)c2)c1 | / | / | . | / | /
O=C(N/N=C/c1ccccc1F)c1cccc(NC(=O)c2ccccc2Cl)c1 | . | . | . | / | .
COc1ccc(NC(=O)Cc2coc3cc(C)c(C(C)C)cc23)cc1S(=O)(=O)N1CCOCC1 | . | . | . | 22.4µM | ?
SMILES | Sfp PPTase inh | RORg inh | PLK1 PBD block | ALDH1A1 inh | VP16 counter
Cc1ccc(C(=O)N/N=C2\SCC(=O)N2c2cc(C)ccc2C)cc1 | 71µM | ? | . | . | 13µM
O=C(NCCCN1CCOCC1)c1cc(S(=O)(=O)N2CCOCC2)ccc1Cl | / | / | . | / | /
CCOc1ccc(/C(O)=C2\C(=O)C(=O)N(c3ccccn3)C2c2ccccc2F)c(C)c1 (stereo not drawn) | / | / | . | / | /
O=C(O)c1cc(/C=C/c2ccc(N3CCOCC3)c([N+](=O)[O-])c2)nc2ccccc12 | . | . | ? | / | ?
COc1ccccc1NC(=O)Cc1nnc(SCC(=O)Nc2ccccc2F)n1C | . | . | 11.9µM | . | .[10 µM]
COC(=O)CSc1ncnc2c1cnn2Cc1ccccc1 | . | 10µM | . | . | .
Cc1ccc(-n2c(O)c(C=Nc3ccccc3-c3n[nH]c(=S)[nH]c3=O)c3ccccc3c2=O)c(C)c1 | . | . | 27µM | 18µM | .
Cc1ccc(C(=O)CSc2nnc(-c3ccccc3)n2-c2ccccc2)o1 | . | . | . | . | .
O=C1NN(c2ccccc2)C(=O)/C1=C\c1cccn1-c1ccc(Cl)c([N+](=O)[O-])c1 | . | . | ? | . | .
O=C(c1ccc2c(c1)OCO2)N1CCN=C1SCc1ccccc1 | . | ? | . | 11.2µM | .
CCc1nc2c(OCc3ccc(C(F)(F)F)cc3)cccn2c1N(C=O)Cc1ccc(OC)cc1 | / | / | . | / | /
CCN1C=CC(=C2C(=O)c3ccccc3C2=O)C=C1 | . | ? | . | ? | 0.316µM
C=CCN1C(=O)/C(=C2/C(=O)N(CC(=O)O)c3ccccc32)S/C1=N/c1nccs1 | . | . | / | . | .
Clc1ccc2nc(-c3ccccc3)cn2c1 | . | 11µM | . | / | ?
c1cc(-c2ccc(N3CCOCC3)cc2)n2cnnc2c1 | / | / | . | / | /
CCCCN(CC)C(=O)c1oc2ccc(S(=O)(=O)N3CCCC3)cc2c1C | . | . | 29.9µM | / | .
Cc1ccc(C(=O)CSc2nc3cc(S(=O)(=O)N4CCOCC4)ccc3o2)cc1 | . | .[10 µM] | 24µM | 14µM | .
C[C@H](C(=O)c1ccncc1)c1ccccn1 | / | / | / | .[13.5 µM] | /
CC(C)Oc1ccc(-c2nc(NCC3CCCO3)c3ccccc3n2)cc1 (stereo not drawn) | . | . | . | ? | .
COC(=O)[C@@]1(Cc2ccccc2)[C@H]2c3cc(C(=O)N4CCCC4)n(Cc4nc5ccccc5[nH]4)c3C[C@H]2CN1C(=O)c1ccccc1 | . | . | / | . | .
CN1CCc2c1nc1ccccc1c2N=C1CCCN1Cc1ccccc1 | . | . | 21µM | ? | .
CCCCCCCNC1=CC(=O)CC(c2ccco2)C1 (stereo not drawn) | . | ? | . | 25.1µM | .
C=CCN1C(=O)/C(=C/c2ccc(OC)cc2)S/C1=N/c1nccs1 | . | 5µM | . | ? | .
COc1ccc(C(=O)NC(=S)Nc2ccc(N3CCCC3)cc2)cc1 | . | 2µM | . | 10µM | 7.1µM
CC(C)n1nc(C(=O)Nc2nc3ccccc3[nH]2)c2ccccc2c1=O | . | 1.8µM | . | ? | ?
SMILES | Sfp PPTase inh | RORg inh | PLK1 PBD block | ALDH1A1 inh | VP16 counter
Cc1ccc(C(=O)CSc2nc3cccnc3n2C)cc1 | . | . | . | ? | .
COc1ccccc1NC(=O)CSc1nc2c(sc3ccccc32)c(=O)n1CCN(C)C | 40µM | ? | ? | ? | ?
O=[N+]([O-])c1ccc(Sc2ncccn2)c([N+](=O)[O-])c1 | . | 7.94µM | . | . | ?
CC(C)(C)C(=O)CN1C(=O)NC2(CCCc3ccccc32)C1=O (stereo not drawn) | . | . | . | / | .
O=c1c(-c2ccc(F)cc2)nc2cnc(N3CCNCC3)nc2n1C1CC1 | . | . | / | ? | .
CCC(C)(C)n1nnnc1C(c1ccc(O)c(OC)c1)N1CCN(c2nc3ccccc3s2)CC1 (stereo not drawn) | 39.8µM | ? | . | . | .
N/N=C1/c2ccccc2N[C@H]1OC(=O)Nc1cccc(Cl)c1 | / | / | / | .[13.5 µM] | /
CNC(=S)NCc1ccc(Cl)cc1 | / | / | . | / | /

Source: PubChem (National Center for Advancing Translational Sciences (NCATS))
